# Values joined by “and” are separate entries in the source; they are usually repeats but may differ in a detail not shown here. Identical values can stand only once. Inconclusive results are not listed. Active and inactive are the calls of the source.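 How the source made its calls, unless noted: active means compound that reduces growth-factor-driven endothelial tube area in a mixed cell culture, no cutoff stated; inactive means the rest.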
# How the values were obtained:
# [1] = stimulators of nuclear beta-catenin in C2C12, primary screen, imaging, WNT3A-conditioned medium, mouse C2C12, NPC library (AID 1117326; in the data active means nuclear beta-catenin stimulation mostly above about 4.2%, no sharp cut-off; inactive means mostly below about 10%; further: reference of the scale not given here); details: stronger effect = higher value
# [2] = stimulators of insulin release from INS-1E, primary screen, cell-based, 5 mM glucose, NPC library (AID 1117329;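 active means compound raises insulin release from rat beta cells at 5 mM glucose, no numeric limit stated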; further: reference of the scale not given here); details: rat INS-1E insulin secretion, at 10 µM, stronger effect = higher value
# [3] = growth inhibition of GSK3B-pretreated HCT116 cells – cell-based, CellTiter-Glo, 0.2 to 20 µM (AID 1117336;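 active means compounds lowering colon cancer cell viability after pretreatment blocking the GSK3B kinase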); details: HCT116 viability after GSK3B inhibitor, at 20 µM, stronger effect = higher value
# [4] = inhibition of endothelial tube formation, primary screen, imaging, VEGF stimulated, CD31 staining, tube area, NPC library (AID 1117340); details: VEGF-stimulated ADSC/ECFC co-culture, at 10 µM, stronger effect = higher value
# [5] = glucagon-like peptide 1 release enhancers, primary assay, NCI-H716 cell line, NPC library (AID 1117341;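 active means compound raises GLP1 secretion from the human gut endocrine cells, with no numeric limit stated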; further: reference of the scale not given here); details: NCI-H716 cells, at 10 µM, stronger effect = higher value
# [6] = HCT116 colon cancer cell growth inhibition, primary screen, CellTiter-Glo luminescence, NPC library (AID 1117342;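 active means compounds that lower survival of HCT116 colon cancer cells in the luminescence readout, no numeric limit stated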); details: at 20 µM (top of the series)
# [7] = CellTiter-Glo luminescent readout of SW480 viability loss, NPC library primary (AID 1117343;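 active means compounds that lower viability of the colon cancer cells in the luminescence readout, with no numeric limit stated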); details: CellTiter-Glo luminescence; at 20 µM (top of the series) unless noted
# [8] = decreased DLD-1 cellular survival, CellTiter-Glo luminescent readout, NPC compound collection, primary HTS (AID 1117346;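 active means compounds that lower survival of DLD-1 colon cancer cells in the luminescence readout, no cutoff given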); details: DLD-1 viability, CellTiter-Glo luminescence; at 20 µM (top of the series)
# [9] = growth inhibition of DIPG glioma cells, dose response, cell-based, SU-DIPG-XVII, MIPE5.0, CellTiter-Glo, qHTS (AID 1347060; cut-off not given, nearly all actives have AC50 up to about 26 µM); details: SU-DIPG-XVII viability, CellTiter-Glo ATP luminescence
# [10] = growth inhibition of DIPG glioma cells, dose response, cell-based, SU-DIPG-XIII, MIPE4.0, CellTiter-Glo, qHTS (AID 1347061; cut-off not given, nearly all actives have AC50 up to about 37 µM;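 further: cells exposed to compound for 48 hours before readout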); details: SU-DIPG-XIII viability, CellTiter-Glo ATP luminescence
# [11] = growth inhibition of DIPG glioma cells, dose response, cell-based, JHH-DIPG-1, MIPE4.0, CellTiter-Glo, qHTS (AID 1347062; cut-off not given, nearly all actives have AC50 up to about 27 µM;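 on AC50: cells exposed to compound for two days before readout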); details: JHH-DIPG-1 viability, CellTiter-Glo ATP luminescence
# [12] = SU-DIPG-XXV glioma cell viability, MIPE5.0 library, qHTS (AID 1347068; cut-off not given, nearly all actives have IC50 up to about 30 µM)
# [13] = sensitizers of A549 cells to miR-34 induction, primary screen, imaging, A549 dox-inducible miR-34, nuclei and caspase counts (AID 1347080;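 active means compounds whose cell count with miR-34 switched on is under 0.7 times the count with it off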); details: A549 miR-34 inducible, Hoechst nuclei count, 48 h
# [14] = survival rescue of mitochondrial mutant cells in low glucose, primary screen, MELAS cybrids, Rieske KO mouse fibroblasts, CellTiter-Glo (AID 1508586;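 active means mean z-score across replicates of 1.96 or higher in either the MELAS or the Rieske mutant cell line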;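 further: z relative to plate mean and SD of compound and empty wells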)
# [15] = test system: Aerobactin synthetase IucA (Klebsiella pneumoniae); experiment: IucA aerobactin synthetase inhibitors, biochemical, Tocris library, absorbance (AID 1345561; call rule not given here;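 further: 100% = enzyme without compound and 0% = no enzyme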); details: purified IucA enzyme assay, absorbance (OD) read-out; stronger effect = lower value;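 tested at 8 µM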
# [16] = viability rescue of complex I mutant cybrids, primary screen, cell-based, galactose medium, ATP luminescence (AID 1645843;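 active means z-score of at least 1.8 in each of two replicates, scored against plate mean and spread of sample wells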;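 further: positive z means more ATP and so rescue of galactose-driven cybrid death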); details: complex I mutant cybrid cells, 72 h, stronger effect = higher value
# [17] = liver-stage malaria parasite growth inhibition, primary screen, cell-based, HepG2, luciferase luminescence, HepG2 viability (AID 624349; in the data active means parasite load remaining mostly below about 12%, no sharp cut-off; inactive means mostly above about 10%;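 further: 100% = mean of DMSO negative control wells on the same plate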); details: P. berghei liver stage in HepG2, luciferase luminescence, concentration not given here; parasite load remaining: stronger effect = lower value; viability: measured here: HepG2 viability without parasites
# [18] = target: NAD(+) hydrolase SARM1 (Homo sapiens) (UniProt Q6SZW1); experiment: SARM1 TIR NADase inhibitors, cell lysate, NAD-Glo luminescence (AID 1508614;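 active means compound whose remaining NAD level is above about 45 nM, limit read from the data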); details: SAM-TIR HEK293T lysate NADase, at 1 µM, stronger effect = higher value
# NAD(+) hydrolase SARM1 (Homo sapiens), sequence (Q6SZW1 whole entry, looked up): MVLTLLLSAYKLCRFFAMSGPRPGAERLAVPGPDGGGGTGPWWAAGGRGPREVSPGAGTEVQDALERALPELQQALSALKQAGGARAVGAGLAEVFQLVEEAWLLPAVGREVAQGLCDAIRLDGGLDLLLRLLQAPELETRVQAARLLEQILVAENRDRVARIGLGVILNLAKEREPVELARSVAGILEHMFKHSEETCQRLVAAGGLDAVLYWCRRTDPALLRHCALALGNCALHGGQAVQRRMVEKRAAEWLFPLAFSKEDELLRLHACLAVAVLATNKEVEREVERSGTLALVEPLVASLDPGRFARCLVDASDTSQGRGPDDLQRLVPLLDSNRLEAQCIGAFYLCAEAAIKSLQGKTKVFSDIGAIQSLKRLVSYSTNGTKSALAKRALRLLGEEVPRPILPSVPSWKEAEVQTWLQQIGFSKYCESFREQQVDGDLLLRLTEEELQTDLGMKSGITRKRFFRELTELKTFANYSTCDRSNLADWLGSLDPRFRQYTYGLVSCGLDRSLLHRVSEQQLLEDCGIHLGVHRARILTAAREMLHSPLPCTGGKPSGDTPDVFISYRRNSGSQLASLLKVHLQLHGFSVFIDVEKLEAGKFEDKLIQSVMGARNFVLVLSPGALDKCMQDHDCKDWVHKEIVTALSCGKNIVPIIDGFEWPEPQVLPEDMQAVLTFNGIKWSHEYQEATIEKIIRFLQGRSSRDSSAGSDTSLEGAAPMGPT
# [19] = stronger effect = lower value, cell number ratio, induced over uninduced
# [20] = measured here: relative caspase fold change +Dox/-Dox
# [21] = measured here: total cells with miR-34 induction, stronger effect = lower value
# [22] = measured here: total cells without miR-34 induction
# [23] = MELAS cybrid survival, CellTiter-Glo 48 h, stronger effect = higher value
# [24] = Rieske KO mouse fibroblast survival, CellTiter-Glo 72 h
smiles,measurement,setting,value
CCC(C)(Oc1ccc(C2(c3ccc(OC(C)(CC)C(=O)O)cc3)CCCCC2)cc1)C(=O)O (configuration not stated),nuclear beta-catenin stimulation,[1]; at 10 µM,-1.5% (inactive)
same,nuclear beta-catenin stimulation,"[1]; stimulation, at 2 µM",-1.3%
same,insulin secretion stimulation,[2],1.2% (inactive)
same,viability decrease,[3],-30.5% (inactive)
same,tube area decrease,[4],0.6% (inactive)
same,GLP1 secretion stimulation,[5],4.1% (inactive)
same,inhibition of viability,[6],-3.43% (inactive)
same,viability decrease (inhibition),[7],15.4% (inactive)
same,viability decrease (inhibition),[8],-14.6% (inactive)
same,outcome,[9],inactive
same,outcome,[10],inactive
same,outcome,[11],inactive
same,outcome,[12],inactive
same,fold change,[13]; [19],0.893 (inactive)
same,fold change,[13]; [20],0.926
same,cell count,[13]; [21],9130
same,cell count,[13]; [22],10200
same,z-score,[14]; [23],-0.322 (inactive)
same,z-score,[14]; [24],0.575
C=CCn1c(=O)n([C@@H]2O[C@H](CO)[C@@H](O)[C@H]2O)c2nc(N)[nH]c(=O)c21,nuclear beta-catenin stimulation,[1]; at 10 µM,0.1% (inactive)
same,nuclear beta-catenin stimulation,"[1]; stimulation, at 2 µM",2.4%
same,insulin secretion stimulation,[2],-0.5% (inactive)
same,viability decrease,[3],-3.9% (inactive)
same,tube area decrease,[4],12.2% (inactive)
same,GLP1 secretion stimulation,[5],0.6% (inactive)
same,inhibition of viability,[6],2.2% (inactive)
same,viability decrease (inhibition),[7],-8.4% (inactive)
same,viability decrease (inhibition),[8],1% (inactive)
same,remaining activity,[15],101% (inactive)
same,fold change,[13]; [19],0.961 (inactive)
same,fold change,[13]; [20],1.57
same,cell count,[13]; [21],9010
same,cell count,[13]; [22],9380
same,z-score,[16],0.185 (inactive)
O=c1[nH]c(=O)n([C@H]2C[C@H](O)[C@@H](CO)O2)cc1I,parasite load remaining,[17],42.1% (inactive) and 24.1% (inactive)
same,viability,[17],53.4% and 72.5%
same,nuclear beta-catenin stimulation,[1]; at 10 µM,-0.5% (inactive)
same,nuclear beta-catenin stimulation,"[1]; stimulation, at 2 µM",0.3%
same,insulin secretion stimulation,[2],0.4% (inactive)
same,viability decrease,[3],10.1% (inactive)
same,tube area decrease,[4],69.4% (active)
same,GLP1 secretion stimulation,[5],-0.6% (inactive)
same,inhibition of viability,[6],11.4% (inactive)
same,viability decrease (inhibition),[7],39.4% (inactive)
same,viability decrease (inhibition),[8],9.4% (inactive)
same,outcome,[9],inactive
same,outcome,[10],inactive
same,outcome,[11],inactive
same,outcome,[12],inactive
same,fold change,[13]; [19],0.955 (inactive) and 0.894 (inactive)
same,fold change,[13]; [20],1.48 and 1.08
same,cell count,[13]; [21],8120 and 9040
same,cell count,[13]; [22],8510 and 10100
same,z-score,[14]; [23],1.21 (inactive) and 1.8 (inactive)
same,z-score,[14]; [24],0.284 and 0.0835
same,remaining NAD,[18],10 nM (inactive)
same,z-score,[16],0.45 (inactive)
COP(=O)(OC)OC(c1ccc(Cl)cc1)P(=O)(OC)OC (configuration not stated),nuclear beta-catenin stimulation,[1]; at 10 µM,-1.5% (inactive)
same,nuclear beta-catenin stimulation,"[1]; stimulation, at 2 µM",1.2%
same,insulin secretion stimulation,[2],1.8% (inactive)
same,viability decrease,[3],-3.65% (inactive)
same,tube area decrease,[4],-20.8% (inactive)
same,GLP1 secretion stimulation,[5],1.3% (inactive)
same,inhibition of viability,[6],-20.4% (inactive)
same,viability decrease (inhibition),[7],-1% (inactive)
same,viability decrease (inhibition),[8],1.6% (inactive)
same,remaining activity,[15],122% (inactive)
same,fold change,[13]; [19],0.979 (inactive)
same,fold change,[13]; [20],1.41
same,cell count,[13]; [21],8810
same,cell count,[13]; [22],8990
same,z-score,[16],-0.085 (inactive)
CC(C)OC(=O)C(C(=O)OC(C)C)=C1SC=CS1,nuclear beta-catenin stimulation,[1]; at 10 µM,1.3% (inactive)
same,nuclear beta-catenin stimulation,"[1]; stimulation, at 2 µM",0.1%
same,insulin secretion stimulation,[2],0.3% (inactive)
same,viability decrease,[3],3.95% (inactive)
same,tube area decrease,[4],4.8% (inactive)
same,GLP1 secretion stimulation,[5],3.5% (inactive)
same,inhibition of viability,[6],-0.1% (inactive)
same,viability decrease (inhibition),[7],6.3% (inactive)
same,viability decrease (inhibition),[8],8.2% (inactive)
same,outcome,[9],inactive
same,outcome,[10],inactive
same,outcome,[11],inactive
same,outcome,[12],inactive
same,fold change,[13]; [19],0.9 (inactive)
same,fold change,[13]; [20],0.974
same,cell count,[13]; [21],7660
same,cell count,[13]; [22],8520
same,z-score,[14]; [23],-0.382 (inactive)
same,z-score,[14]; [24],0.382
Cl/C(=C\n1cncn1)c1ccc(Cl)cc1Cl,nuclear beta-catenin stimulation,[1]; at 10 µM,3.9% (inactive)
same,nuclear beta-catenin stimulation,"[1]; stimulation, at 2 µM",4%
same,insulin secretion stimulation,[2],2.4% (inactive)
same,viability decrease,[3],3% (inactive)
same,tube area decrease,[4],-2.8% (inactive)
same,GLP1 secretion stimulation,[5],-1.4% (inactive)
same,inhibition of viability,[6],30.3% (inactive)
same,viability decrease (inhibition),[7],13.4% (inactive)
same,viability decrease (inhibition),[8],24.2% (inactive)
same,remaining activity,[15],121% (inactive)
same,fold change,[13]; [19],0.89 (inactive)
same,fold change,[13]; [20],0.653
same,cell count,[13]; [21],8590
same,cell count,[13]; [22],9640
same,z-score,[16],-0.15 (inactive)
CC(=O)SC[C@@H](C)C(=O)N1CCC[C@H]1C(=O)N[C@@H](Cc1ccccc1)C(=O)O,nuclear beta-catenin stimulation,[1]; at 10 µM,-0.2% (inactive)
same,nuclear beta-catenin stimulation,"[1]; stimulation, at 2 µM",-1.6%
same,insulin secretion stimulation,[2],0% (inactive)
same,viability decrease,[3],-13.4% (inactive)
same,tube area decrease,[4],7.4% (inactive)
same,GLP1 secretion stimulation,[5],0.3% (inactive)
same,inhibition of viability,[6],2.4% (inactive)
same,viability decrease (inhibition),[7],-15.3% (inactive)
same,viability decrease (inhibition),[8],-1.4% (inactive)
same,outcome,[9],inactive
same,outcome,[10],inactive
same,outcome,[11],inactive
Nc1ccn(C[C@@H](CO)OCP(=O)(O)O)c(=O)n1,nuclear beta-catenin stimulation,[1]; at 10 µM,1.2% (inactive)
same,nuclear beta-catenin stimulation,"[1]; stimulation, at 2 µM",0.4%
same,insulin secretion stimulation,[2],1.05% (inactive)
same,viability decrease,[3],22.7% (inactive)
same,tube area decrease,[4],-2.6% (inactive)
same,GLP1 secretion stimulation,[5],0.9% (inactive)
same,inhibition of viability,[6],14.9% (inactive)
same,viability decrease (inhibition),[7],109% (active)
same,viability decrease (inhibition),[8],2.8% (inactive)
same,outcome,[9],inactive
same,outcome,[10],inactive
same,outcome,[11],inactive
same,outcome,[12],inactive
CCOC(=O)[C@H](CCc1ccccc1)N[C@H]1CS[C@H](c2cccs2)CN(CC(=O)O)C1=O,nuclear beta-catenin stimulation,[1]; at 10 µM,0.9% (inactive)
same,nuclear beta-catenin stimulation,"[1]; stimulation, at 2 µM",-0.9%
same,insulin secretion stimulation,[2],2% (inactive)
same,viability decrease,[3],-8.8% (inactive)
same,tube area decrease,[4],-13.9% (inactive)
same,GLP1 secretion stimulation,[5],4.1% (inactive)
same,inhibition of viability,[6],-4.6% (inactive)
same,viability decrease (inhibition),[7],-29% (inactive)
same,viability decrease (inhibition),[8],2.5% (inactive)
same,outcome,[9],inactive
same,AC50,[10],14.8 µM (active)
same,AC50,[11],0.59 µM (active)
same,outcome,[12],inactive
Cc1[nH]c(=O)c(C#N)cc1-c1ccc2nccn2c1,nuclear beta-catenin stimulation,[1]; at 10 µM,-1.8% (inactive)
same,nuclear beta-catenin stimulation,"[1]; stimulation, at 2 µM",-0.5%
same,insulin secretion stimulation,[2],3% (inactive)
same,viability decrease,[3],-9.8% (inactive)
same,tube area decrease,[4],-3.8% (inactive)
same,GLP1 secretion stimulation,[5],-0.6% (inactive)
same,inhibition of viability,[6],-1.6% (inactive)
same,viability decrease (inhibition),[7],0.1% (inactive)
same,viability decrease (inhibition),[8],-7.8% (inactive)
same,outcome,[9],inactive
same,outcome,[10],inactive
same,outcome,[11],inactive
same,outcome,[12],inactive
same,fold change,[13]; [19],0.996 (inactive)
same,fold change,[13]; [20],0.805
same,cell count,[13]; [21],9250
same,cell count,[13]; [22],9290
same,z-score,[16],0.905 (inactive)
NC(=O)n1c(O)c(C(=O)c2cccs2)c2cc(Cl)ccc21,nuclear beta-catenin stimulation,[1]; at 10 µM,-0.2% (inactive)
same,nuclear beta-catenin stimulation,"[1]; stimulation, at 2 µM",-0.7%
same,insulin secretion stimulation,[2],0.2% (inactive)
same,viability decrease,[3],106% (active)
same,tube area decrease,[4],58.6% (active)
same,GLP1 secretion stimulation,[5],-0.5% (inactive)
same,inhibition of viability,[6],102% (active)
same,viability decrease (inhibition),[7],128% (active)
same,viability decrease (inhibition),[8],97.5% (active)
same,remaining activity,[15],121% (inactive)
same,fold change,[13]; [19],0.969 (inactive)
same,fold change,[13]; [20],1.95
same,cell count,[13]; [21],7020
same,cell count,[13]; [22],7250
same,z-score,[16],-0.475 (inactive)

# Source: PubChem BioAssay
